The source of these data is PubChem BioAssay (Tox21).

Assay [1] in a line: A CellTox Green Cytotoxicity Assay to monitor cytotoxicity in HepG2 cells - 8 hour (AID 1224890). Note: nearly all actives have a fitted effect of over 45% in size. Note: potency is the fitted concentration of half-maximal effect. In a few lines: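 Real-time, homogeneous cytotoxicity readout: dead-cell DNA staining by CellTox Green in HepG2 monolayers, fluorescence measured at timed intervals up to 40 h of continuous compound exposure.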
Assay [2] is described as follows: qHTS assay to identify small molecule antagonists of the estrogen receptor alpha (ER-alpha) signaling pathway using the BG1 cell line in the presence of 0.1 nM 17-beta-estradiol - cell viability counter screen (AID 1259241). Note: nearly all actives have a fitted effect of over 40% in size. Note: potency is the fitted concentration of half-maximal effect. The method, boiled down: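 Estradiol-stimulated (0.1 nM) VM7Luc4E2 cells exposed to compounds 22 hr; viability measured by fluorescence of cleaved CellTiter-Fluor substrate after 30 min.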
(Quantitative high-throughput screening tests each substance at several concentrations.)

Assay [3] is described as follows: qHTS assay to identify small molecule antagonists of the androgen receptor (AR) signaling pathway using the MDA cell line in the presence of 0.5 nM R1881 - cell viability counter screen (AID 1259242). Note: nearly all actives have a fitted effect of over 45% in size. Note: potency is the fitted concentration of half-maximal effect. In a few lines: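 Cytotoxicity toward MDA-kb2 cells is measured by CellTiter-Fluor live-cell protease fluorescence after 16 hr compound exposure at 37C in the presence of 0.5 nM R1881 stimulator.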

Assay [4] can be described thus: qHTS assay to identify small molecule phospholipidosis (PLD) inducers (AID 1259344; active = well fitted curve in the direction sought with a large enough effect; an effect the other way counts as inactive or inconclusive). The method, boiled down:
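HepG2 cells, 900/well, treated with compound plus LipidTOX Red for 24 h at 37 C; amiodarone positive and DMSO negative controls. Fixed with paraformaldehyde/Hoechst, then high-content imaging scored LipidTOX pit count and integrated intensity per well and per cell.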

Assay [5] can be described thus: qHTS assay to identify small molecule HDAC inhibitors (AID 1259364). Note: nearly all actives have a fitted effect of over 45% in size. Note: potency is the fitted concentration of half-maximal effect. The method, boiled down: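 Homogeneous cell-based luminescent assay of endogenous class I/II HDAC activity; HCT-116 cells, 2 h compound exposure, 30 min HDAC-Glo development at RT.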
Assay [6] in a line: qHTS assay to identify small molecule HDAC inhibitors - cell viability counter screen (AID 1259365). Note: series mostly up to about 92 µM; nearly all actives have a fitted effect of over 50% in size. In a few lines:
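After overnight seeding at 1,500 cells per well, wild-type HCT-116 cultures took up compounds in DMSO for 2hr at 37 C. Viable cell content came from luminescence with CellTiter-Glo.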

Assay [7] is described as follows: qHTS assay to identify small molecule antagonists of the sonic hedgehog signaling (Shh) pathway - cell viability counter screen (AID 1259367). Note: nearly all actives have a fitted effect of over 55% in size. Note: potency is the fitted concentration of half-maximal effect. The method, boiled down:
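NIH/3T3-derived Gli1-Luc reporter cells, 2,000/well, plated 4 hr before compound addition, then stimulated with conditioned medium for 24 hr at 37C. Viability measured in the same wells by CellTiter-Fluor fluorescence, reagent added at 23 hr for 1 hr.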

Assay [8] in a line: qHTS assay to identify small molecule agonists of the sonic hedgehog signaling (Shh) pathway - cell viability counter screen (AID 1259366). Note: nearly all actives have a fitted effect of over 50% in size. Note: potency is the fitted concentration of half-maximal effect. The method, boiled down: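 Same-well cytotoxicity read. Gli1-Luc reporter 3T3 cells; compounds 24hr, 37C/5% CO2; CellTiter-Fluor fluorescence.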
For assay [9], the target named is Estrogen receptor (Homo sapiens) (UniProt P03372). Put plainly: qHTS assay to identify small molecule antagonists of the estrogen receptor alpha (ER-alpha) signaling pathway using the BG1 cell line in the presence of 0.1 nM 17-beta-estradiol (AID 1259244). Note: nearly all actives have a fitted effect of over 50% in size. The method, boiled down:
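After 5 days in hormone-depleted medium (charcoal-stripped serum, no phenol red), VM7Luc4E2 cells were seeded, incubated 24 h, then co-treated with compound and 0.1 nM (final) estradiol for 22 h before luminescence detection.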

“And” between values parts separate entries of the source, which are not always exact repeats. Equal values may be shown once. Inconclusive results are not listed. Where a structure was tested more than once in an assay, its records may differ in their call. The source made the active and inactive calls. Unless noted, calls come from the whole dose curve; as a rule, active = well fitted curve in the direction sought with a large enough effect in the repeat runs; inconclusive = weak or mixed curves; inactive = no such curve, though single readings can be large; an effect the other way counts as inactive or inconclusive.

Estrogen receptor (Homo sapiens), sequence (P03372 whole entry, looked up): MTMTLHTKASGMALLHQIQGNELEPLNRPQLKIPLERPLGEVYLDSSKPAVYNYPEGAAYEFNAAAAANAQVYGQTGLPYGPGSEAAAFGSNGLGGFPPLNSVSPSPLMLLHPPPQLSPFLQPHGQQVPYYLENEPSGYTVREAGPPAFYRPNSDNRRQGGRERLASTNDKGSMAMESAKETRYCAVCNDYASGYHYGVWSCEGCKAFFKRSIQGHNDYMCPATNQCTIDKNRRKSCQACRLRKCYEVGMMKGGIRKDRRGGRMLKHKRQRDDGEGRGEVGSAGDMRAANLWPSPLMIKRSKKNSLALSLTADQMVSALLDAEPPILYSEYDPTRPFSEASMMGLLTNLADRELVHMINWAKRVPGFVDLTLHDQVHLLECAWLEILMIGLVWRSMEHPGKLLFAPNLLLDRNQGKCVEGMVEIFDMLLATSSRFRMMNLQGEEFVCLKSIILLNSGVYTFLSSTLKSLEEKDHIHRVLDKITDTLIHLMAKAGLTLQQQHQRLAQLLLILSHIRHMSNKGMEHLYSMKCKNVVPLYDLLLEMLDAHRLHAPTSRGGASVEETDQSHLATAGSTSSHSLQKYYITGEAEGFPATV

`Nc1ccc(S(=O)(=O)Nc2cnc3ccccc3n2)cc1`: the Potency result in assay [1], in [2], in [3], in [4], in assay [5] and in assay [7] was “inactive” each time. The compound was classed as inactive in [6].

For the compound `COc1ccc(C(=O)CC(=O)c2ccc(C(C)(C)C)cc2)cc1`, the Potency result in assay [1] was “inactive and 75.6 nM (active)”. Moreover, the Potency result in assay [2], in [3], in assay [4], in [5], in assay [8] and in assay [7] was “inactive” in each case. Moreover, the result in assay [6] was inactive.

In the case of `O=P(O)(O)O`, the Potency result in assay [1], in assay [2], in [3], in assay [4], in assay [5] and in assay [7] was “inactive” each time. In addition, the result in [6] was inactive.

For `O=C1OC2(c3cc(Br)c(O)c(Br)c3Oc3c2cc(Br)c(O)c3Br)c2c(Cl)c(Cl)c(Cl)c(Cl)c21`, the Potency was 3.47 µM (active) and 16.7 µM (active) in assay [1]; 8.64 µM (active) and 23.4 µM (active) in assay [2]; 6.12 µM (active) and 18.6 µM (active) in [3]; 9.7 µM (active) and 16.6 µM (active) in [8]; 3.86 µM (active) and 14.8 µM (active) in [7]. In addition, the Potency entry in [5] is “inactive”. Further, the outcome in assay [6] was inactive.

Take `CCCCC/C=C/C=C/C=O`: the Potency entry in assay [1], in assay [2], in assay [3], in [5], in assay [8] and in assay [7] was “inactive” each time. In [6], the compound was called inactive.

For `Cc1c(OCC(F)(F)F)ccnc1CS(=O)c1nc2ccccc2[nH]1` (stereo not drawn), the Potency entry in [1], in [2], in assay [3], in [4], in [5] and in assay [8] was “inactive” throughout. The Potency entry in [7] was “inactive”. Further, the result in [6] was inactive.

Take `CC(C)=CCC/C(C)=C\CO`: the Potency entry in assay [1], in assay [2], in assay [3], in [5] and in assay [7] was “inactive” each time. In addition, in assay [6], the result was inactive.

As for `COc1cccc2c1C(=O)c1c(O)c3c(c(O)c1C2=O)C[C@@](O)(C(=O)CO)C[C@@H]3O[C@H]1C[C@H](N)[C@H](O)[C@H](C)O1`, the Potency result in assay [1], in [9] and in assay [4] was “inactive” in each case. The Potency was 11.9 µM (active) in assay [2]; “inactive and 11.9 µM (active)” in [5]; 967 nM (active) and 9.44 µM (active) in assay [8]; 967 nM (active) and 6.68 µM (active) in assay [7]. Also, the result in [6] was inactive.

As for `CCCC(=O)O`, the Potency result in [1], in [2], in assay [3], in [4], in assay [5] and in assay [7] was “inactive” in each case. The compound was called inactive in [6].

On to `Brc1cc(Oc2cc(Br)c(Br)c(Br)c2Br)c(Br)c(Br)c1Br`, for which the Potency entry in assay [1], in assay [2], in assay [3], in assay [5] and in [7] was “inactive” each time. Further, in [6], the compound was called inactive.

`CN(C)C(=N)N=C(N)N`: the Potency entry in assay [1], in assay [2], in [3], in assay [4], in assay [5] and in assay [8] was “inactive” in each case. For the same compound, in assay [7], the Potency result was “inactive”. For the same compound, the compound was classed as inactive in [6].

Regarding `COC(=O)c1ccccc1`, the Potency entry in assay [1], in assay [2], in [3], in [5] and in assay [7] was “inactive” throughout. For the same compound, the compound was called inactive in assay [6].

Consider `c1ccc(Nc2ccccc2)cc1`, for which the Potency result in assay [1], in [2], in [3], in assay [5], in assay [8] and in assay [7] was “inactive” throughout. For the same compound, in assay [6], the result was inactive.

On to `CCCCC(CC)COP(=O)(OCC(CC)CCCC)OCC(CC)CCCC` (stereo not drawn), for which the Potency entry in assay [1], in [2], in assay [3], in [5] and in assay [7] was “inactive” each time. For the same compound, in assay [6], the call was inactive.

For `O=C1c2cccc(O)c2C(=O)c2c(O)cccc21`, the Potency entry in assay [1], in [2], in assay [3], in [4] and in assay [7] was “inactive” in each case. Also, in [6], the call was inactive.

`CC(=O)O[C@]1(C(C)=O)CC[C@H]2[C@@H]3C=C(Cl)C4=CC(=O)[C@@H]5C[C@@H]5[C@]4(C)[C@H]3CC[C@@]21C`: the Potency entry in [1], in assay [2], in assay [3], in assay [5], in [8] and in assay [7] was “inactive” each time. For the same compound, the call in assay [6] was inactive.

Turning to `C/C=C/C(=O)O`, the Potency entry in assay [1], in assay [2], in assay [3], in assay [5], in assay [8] and in [7] was “inactive” throughout. For the same compound, the call in assay [6] was inactive.
